# Screening results deposited in PubChem BioAssay by National Center for Advancing Translational Sciences (NCATS).
# Rows were chosen to be rich in hits. Some 9.3% of all compounds tested hit in one or more screens of this group.
# ELG1 genotoxic: induces genotoxicity in HEK293T cells with luciferase-tagged ELG1; HEK293T ELG1-luciferase reporter, luminescence, 16 h; Potency, µM (top dose mostly 46 µM), inactives show at the top dose activity change, positive = activation, most hits filed as activators; 330,000 compounds, 1.3% hits; also: % of control where 0% means no effect; nearly all actives have a fitted effect of over 60% in size
#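 Genotoxicity was scored as increased ELG1-luciferase reporter signal, measured by ONE-Glo luminescence (30 min, room temperature). Compound or vehicle exposure of the HEK293T reporter cells lasted 16 hr at 37°C.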
# FLuc modulator: firefly luciferase modulation, counter-screen for miR-21 project; P08659; purified FLuc, Km substrates, luminescence inhibition; Potency, µM (highest dose often 57.5 µM), without a hit: at the top dose activity change, negative = inhibition, most hits filed as inhibitors; 360,000 compounds, 6.9% hits; AID 588342;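 also: plate controls were vehicle for no effect and reference inhibitor for full effect; nearly all actives have a fitted effect of over 55% in size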
# Target sequence (P08659 whole entry, looked up): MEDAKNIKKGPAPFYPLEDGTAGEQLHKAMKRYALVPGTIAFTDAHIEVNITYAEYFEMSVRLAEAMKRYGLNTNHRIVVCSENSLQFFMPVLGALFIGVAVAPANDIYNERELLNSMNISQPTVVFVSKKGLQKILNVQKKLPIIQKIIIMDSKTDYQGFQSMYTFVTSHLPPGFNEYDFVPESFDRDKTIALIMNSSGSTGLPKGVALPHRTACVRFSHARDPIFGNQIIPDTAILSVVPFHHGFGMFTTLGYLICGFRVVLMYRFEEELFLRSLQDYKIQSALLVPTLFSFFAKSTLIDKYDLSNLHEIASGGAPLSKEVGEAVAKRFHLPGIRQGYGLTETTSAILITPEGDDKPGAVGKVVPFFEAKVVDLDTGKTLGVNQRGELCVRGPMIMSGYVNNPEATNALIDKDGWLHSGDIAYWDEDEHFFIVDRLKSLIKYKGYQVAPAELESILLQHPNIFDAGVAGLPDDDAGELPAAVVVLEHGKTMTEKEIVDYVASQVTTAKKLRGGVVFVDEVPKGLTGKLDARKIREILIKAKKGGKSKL
#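 Purified P. pyralis luciferase (10nM final) with 10uM D-luciferin and 10uM ATP (Km levels) in 50mM Tris acetate pH 7.5, 10mM Mg acetate, 0.01% Tween-20, 0.05% BSA; qHTS 6-point titration, ~60 µM downward; luminescence read.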
# Rab9 promoter act: activates the Rab9 promoter; Huh7 Rab9 promoter-luciferase reporter, luminescence, 24 h; Potency, µM (titrated, usually from 9.22 µM), inactives show at the highest dose activation, negative = inhibition, most hits filed as activators; 320,000 compounds, 2.8% hits; AID 485297; also: % of control where 0% means no effect; nearly all actives have a fitted effect of over 60% in size
#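 Huh7 reporter line, Rab9 promoter upstream of luciferase. Compound exposure 24 h at 37 °C in reduced-serum medium with 10% FBS. Read-out: luminescence.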
# ELG1 DNA repair: blocks ELG1-dependent DNA repair in HEK293T cells; HEK293T ELG1-luciferase reporter, luminescence, 16 h; DNA damage induced by 5-fluorouridine; 330,000 compounds, 2.3% hits; Potency, µM (series often up to 46.1 µM), for the others: top-dose activity change, negative = inhibition, usual class: inhibitors; AID 504467; also: % is scaled to controls: 0 for no effect and ±100 for the full control effect; nearly all actives have a fitted effect of over 55% in size
#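 Cells (2,000 per well) received 5-fluorouridine plus test compound or DMSO and were incubated 16 hr at 37 °C, 5% CO2. Luciferase activity was read by luminescence 30 min after ONE-Glo addition; signal suppression marked inhibition of damage-induced ELG1 function.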
# NPC1 promoter act: activates the NPC1 promoter; Potency, µM (doses to about 9.22 µM), inactives show at the highest dose activation, most hits filed as activators; 320,000 compounds, 2.4% hits; Huh7 NPC1 promoter luciferase reporter, 24 h; AID 485313; also: % of control where 0% means no effect; nearly all actives have a fitted effect of over 60% in size
#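 NPC1 promoter–luciferase Huh7 cells; 24 h compound; luminescence.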
# SMN2 splice up: enhancers of SMN2 splice variant expression | HEK293 SMN2-luciferase splicing reporter, luminescence, 30-36 h | 210,000 compounds, 2.8% hits | AID 1458 | Potency, µM (titrated, usually from 46.1 µM), inactives show at the highest dose activity change, positive = activation, usual class: activators; also: % of control where 0% means no effect; nearly all actives have a fitted effect of over 55% in size
#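 HEK293 cells carry an SMN2 minigene-luciferase reporter in which exon 7 inclusion puts luciferase in frame. Cells were seeded at 2000 cells/well, attached for 10-12 hours, then exposed to compounds for 30-36 hours at 37C before ONE-Glo luminescence.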
# * marks the source's active call; other numbers are inactive results; ? = inconclusive; · = no result shown; [ ] = remark or other dose. Calls follow the shape of the dose curve; as a rule, active = well fitted curve in the direction sought with a large enough effect; inconclusive = small, poorly fitted or top-dose-only effect, or another doubt; inactive = no such curve, though single readings can be large; an effect the other way counts as inactive or inconclusive. Potency is read from the fitted curve at half-maximal effect.
SMILES,ELG1 genotoxic,FLuc modulator,Rab9 promoter act,ELG1 DNA repair,NPC1 promoter act,SMN2 splice up
O=C(O)c1ccccc1-c1ccc(/C=C2\SC(=O)N(c3ccccc3)C2=O)o1,?,13.5µM*,2µM*,?,2.51µM*,·
CCc1ccc(N(C(=O)CCC(=O)Nc2cc(C)on2)C(C(=O)NC(C)(C)C)c2ccc(OC)cc2)cc1 (centres undefined),-7.5%,23.9µM*,-2.0%,-24.6%,1.5%,·
CCc1noc(C)c1C(=O)Nc1nc(-c2cc(OC)ccc2OC)cs1,-7.2%,2.9%,3.6%,16.4µM*,1.6%,·
Cc1ccc(-n2cc(CNCCc3cscn3)c(-c3ccc(F)cc3)n2)cc1,-0.3%,10.7µM*,7.5%,6.8%,-1.6%,·
Cc1nc2ccccn2c1C(=O)C(=O)Nc1cc(F)ccc1F,4.2%,7.2%,20.4%,25.3%,-3.0%,9.3%
COc1ccc(CC(=O)Nc2cccc(C(=O)Nc3ccccc3C(=O)O)c2)cc1OC,-1.3%,16.9µM*,-9.0%,17.4%,1.2%,7.2%
CCCN1CCN(c2ccc(S(N)(=O)=O)cc2[N+](=O)[O-])CC1,-1.8%,3.7%,1.5%,8.3%,-2.7%,-8.4%
COc1ccc(C(=O)NNC(=S)NC(=O)c2cccs2)cc1,7.6%,-18.3%,-0.3%,-23.2%,5.2%,·
CCOc1ccccc1OCCCCOc1ccccc1F,-0.2%,-9.1%,-5.9%,7.5%,-8.3%,0.2%
Cc1nn(Cc2ccc(C(=O)Nc3ccc(C(=O)OC(C)C)cc3)o2)c(C)c1Cl,2.2%,-4.1%,-7.6%,18.4µM*,-3.9%,-67.6%
Cc1ccc(Nc2cc(C)nc3nc(C)nn23)cc1,1.7%,-0.6%,-7.1%,-0.4%,-2.7%,1.2%
COc1ccc(-c2nn(-c3ccccc3)cc2/C=N/n2cnnc2)cc1OC,6.5%,19µM*,-5.7%,?,-3.1%,?
Cn1c(O)c(C=Nc2ccc(Br)cc2)sc1=O,?,?,4.47µM*,?,?,2.82µM*
CCCc1cc(=O)oc2c3c(cc(OCC(=O)NCC4CCC(C(=O)O)CC4)c12)OC(C)(C)CC3 (centres undefined),-1.2%,?,2.9%,11.0%,3.6%,·
O=S(=O)(NCCc1ccccc1)c1ccc(F)cc1,1.9%,2.9%,4.2%,18.4%,-0.7%,·
Nc1nc(Nc2ccccc2)nc(NCc2ccco2)c1[N+](=O)[O-],1.5%,?,0.1%,?,9.2%,8.6%
Cc1ccc(/C=C2\C(=O)ON=C2c2ccccc2)o1,0.7%,1.07µM*,-11.6%,0.0%,1.1%,·
COc1ccc(C(=O)Nc2nnc(C(F)(F)F)s2)cc1,?,5.36µM*,2.51µM*,?,1.78µM*,5.01µM*
COC(=O)c1ccc(-c2ccc(Cl)cc2)nc1C,8.2µM*,1.35µM*,1.41µM*,?,1.58µM*,5.01µM*
O=C(N/N=C/C1CC=CCC1)c1ccccc1O (centres undefined),10.0%,15.1µM*,-2.6%,3.1%,1.4%,-7.2%
CC(C)N(C(=S)Nc1cc(S(=O)(=O)N2CCOCC2)ccc1Cl)c1ccccc1,-1.1%,-2.0%,0.1%,?,-1.5%,3.6%
CCN(CC)C(=O)COc1ccc(-c2nnc(N3CCCCC3)c3ccccc23)cc1,-10.9%,?,-0.3%,?,0.6%,-44.0%
COC(=O)c1cn[nH]c1NC(=S)Nc1ccccc1C,?,7.57µM*,3.55µM*,?,?,3.6%
Cc1ccccc1-c1noc(-c2cc(-c3ccc(F)cc3)n[nH]2)n1,·,5.6%,·,·,·,·
O=C(O/N=C1\CCCc2ccccc21)c1cccs1,-2.8%,1.35µM*,-4.6%,0.0%,0.0%,0.2%
SMILES,ELG1 genotoxic,FLuc modulator,Rab9 promoter act,ELG1 DNA repair,NPC1 promoter act,SMN2 splice up
O=C(O)Cn1ccnc1[N+](=O)[O-],·,·,·,·,·,-11.3%[9.22 µM]
COc1ccc(-c2cc(C(=O)OC3CCOC3=O)c3ccccc3n2)cc1OC (centres undefined),4.1%,13.5µM*,-2.5%,7.5%,8.7%,-3.5%
O=C(CNC(=O)c1ccc(Cl)cc1)OCc1cc(=O)n2nc(C3CCCCC3)sc2n1,·,-18.2%,·,·,·,·
CCN(CC)c1ccc2cc(-c3nnc(Nc4ccc(C)cc4)s3)c(=O)oc2c1,·,0.3%,·,·,·,·
Cc1cc(C(=O)CSc2nnnn2C)c(C)n1C1CC1,?,?,2.82µM*,?,?,10µM*
c1csc(-c2noc(CN3CCOCC3)n2)c1,16.8%,-17.0%,27.0%,?,27.6%,·
O=C(O)/C(=C\c1ccc(-c2ccccc2[N+](=O)[O-])o1)c1ccccc1,3.7%,21.3µM*,6.1%,-1.7%,0.6%,·
CCCN(CCC)c1nc(Cl)nc(NCc2ccco2)n1,-6.4%,-0.9%,-0.7%,-3.3%,0.2%,-29.0%
COc1cccc(NC(=O)C(=O)NCCC2CCCCN2S(=O)(=O)c2ccccc2)c1 (centres undefined),5.5%,23.9µM*,12.7%,?,-0.2%,·
COc1cc2oc(=O)cc(-c3cccc(-c4cccc(C)c4)c3)c2c(OC)c1OC,-7.3%,·,·,20.6µM*,·,·
Cc1ccc(-c2noc(-c3cc4ccccc4oc3=O)n2)cc1,?,6.01µM*,20.7%,?,25.1%,-6.6%
CC(=O)Nc1ccc(NC(=O)CSC2=NCCS2)cc1,0.6%,-0.2%,-8.2%,-11.8%,1.6%,-9.7%
C=CCn1cccc(C(=O)Nc2ccc(C)c(C)c2)c1=O,?,10.7µM*,2.24µM*,?,1.58µM*,·
CCSc1nnc(NC(=O)C2CCN(S(=O)(=O)c3ccccc3C(F)(F)F)CC2)s1,-4.4%,3.2%,-9.2%,23.1µM*,-3.1%,-6.2%[1.84 µM]
c1ccc(-c2noc(COc3ccc4c(c3)OCO4)n2)cc1,9.2µM*,2.13µM*,2.82µM*,?,3.98µM*,14.1µM*
Cc1noc(C)c1CSCC(=O)N(CC(C)C)c1c(N)n(Cc2ccccc2)c(=O)[nH]c1=O,3.4%,-0.7%,-4.2%,-18.4%,0.9%,·
COc1cc(NC(=O)C2=C(N3CCOCC3)/C(=C/c3ccc(Cl)cc3)CC2)cc(OC)c1OC,-6.1%,-1.1%,-2.4%,16.4µM*,-2.0%,-10.3%
c1ccc(-c2noc(CSc3nc4ccccc4o3)n2)cc1,1.1%,?,7.5%,?,3.7%,·
COc1ccc(NC(=O)c2cc(-c3ccccc3Cl)on2)cc1,20.6%,8.49µM*,?,?,?,·
